p53 reactivation: re-activators of mutant p53; Potency, µM (titrated, usually from 92.2 µM), for the others: at the top dose activity change, positive = activation, hits mostly activators; actives 0.063% (n = 320,000); H1299 p53-A138V BP100-luciferase reporter, luminescence, 24 h; note: % of control where 0% means no effect; nearly all actives have a fitted effect of over 45% in size
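p53-null H1299 cells stably carrying temperature-sensitive p53-A138V and a BP100-luciferase reporter were pinned with compounds (4-point, 1:5 series) and held 24 hrs at 37 deg C. Luminescence was read 10 min after detection reagent.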
FLuc modulator: inhibits or activates purified firefly luciferase, miR-21 counter-screen; P08659; purified FLuc, Km substrates, luminescence inhibition; Potency, µM (highest dose often 57.5 µM), without a hit: top-dose activity change, negative = inhibition, hits mostly inhibitors; actives 6.9% (n = 360,000);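 note: plate controls were vehicle for no effect and reference inhibitor for full effect; nearly all actives have a fitted effect of over 55% in size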
Target sequence (P08659 whole entry, looked up): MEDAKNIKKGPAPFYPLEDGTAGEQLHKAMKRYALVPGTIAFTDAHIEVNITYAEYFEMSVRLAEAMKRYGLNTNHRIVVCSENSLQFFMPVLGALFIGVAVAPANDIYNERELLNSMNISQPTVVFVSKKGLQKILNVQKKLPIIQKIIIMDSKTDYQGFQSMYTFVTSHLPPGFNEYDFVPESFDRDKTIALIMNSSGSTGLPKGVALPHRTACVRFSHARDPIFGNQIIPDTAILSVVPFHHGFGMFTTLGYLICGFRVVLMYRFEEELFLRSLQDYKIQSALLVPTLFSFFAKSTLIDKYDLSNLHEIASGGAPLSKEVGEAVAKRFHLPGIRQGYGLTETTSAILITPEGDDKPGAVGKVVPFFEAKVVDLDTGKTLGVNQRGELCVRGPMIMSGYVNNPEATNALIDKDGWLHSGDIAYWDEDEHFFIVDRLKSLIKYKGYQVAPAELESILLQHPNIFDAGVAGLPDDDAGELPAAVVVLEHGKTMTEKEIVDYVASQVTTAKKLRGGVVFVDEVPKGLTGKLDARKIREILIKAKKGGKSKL
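Biochemical qHTS of compounds, final roughly 60 µM downward over six points, against 10 nM purified firefly luciferase using Km concentrations of substrates (10 uM D-luciferin, 10 uM ATP) in Tris acetate pH 7.5 buffer; luminescence output.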
SMN2 splice enh: increases expression of the SMN2 splice variant. HEK293 SMN2-luciferase splicing reporter, luminescence, 30-36 h. Potency, µM (series often up to 46.1 µM), without a hit: at the highest dose activity change, positive = activation, actives largely listed as activators. actives 2.8% (n = 210,000); note: % of control where 0% means no effect; nearly all actives have a fitted effect of over 55% in size
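HEK293 cells carry an SMN2 […]–luciferase reporter in which exon 7 inclusion puts luciferase in frame. Cells were plated 10-12 h before compound addition, then incubated 30-36 h at 37C. ONE-Glo luminescence was read; sodium butyrate at 4.5 mM final served as control.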
NPC1 prom act: activators of NPC1 promoter | Potency, µM (series often up to 9.22 µM), for the others: at the highest dose activation, most hits filed as activators | Huh7 NPC1 promoter luciferase reporter, 24 h | actives 2.4% (n = 320,000); note: % of control where 0% means no effect; nearly all actives have a fitted effect of over 60% in size
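Huh7 reporter cells (NPC1 promoter driving luciferase) are dosed with compound for 24 h at 37 °C, 5% CO2; luciferase detection reagent is then added and luminescence measured after 10 min at ambient temperature.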
ELG1 genotoxic: induces genotoxicity in HEK293T cells with luciferase-tagged ELG1 | HEK293T ELG1-luciferase reporter, luminescence, 16 h | Potency, µM (series often up to 46 µM), for inactives: top-dose activity change, positive = activation, hits mostly activators | actives 1.3% (n = 330,000) | AID 504466; note: % of control where 0% means no effect; nearly all actives have a fitted effect of over 60% in size
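Genotoxicity was scored as increased ELG1-luciferase reporter signal, measured by ONE-Glo luminescence (30 min, room temperature). Compound or vehicle exposure of the HEK293T reporter cells lasted 16 hr at 37°C.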
Rab9 promoter act: activates the Rab9 promoter | Potency, µM (highest dose often 9.22 µM), for the others: top-dose activation, negative = inhibition, actives largely listed as activators | Huh7 Rab9 promoter-luciferase reporter, luminescence, 24 h | actives 2.8% (n = 320,000); note: % of control where 0% means no effect; nearly all actives have a fitted effect of over 60% in size
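Stable Rab9-luc Huh7, 1500 cells/well, 2 h settle; cmpd in DMSO, 24 h, 37 °C/5% CO2; luciferase reagent 10 min RT; luminescence.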
* marks the source's active call; other numbers are inactive results; ? = inconclusive; / = not tested or not shown; ! = not active in a repeat; [ ] = another dose, or the depositor's remark. This is a sample that favours compounds with a hit; in the whole collection about 7.3% have one here. Calls come from the whole dose curve; as a rule, active = well fitted curve in the direction sought with a large enough effect; inconclusive = small, poorly fitted or top-dose-only effect, or another doubt; inactive = no such curve, though single readings can be large; an effect the other way counts as inactive or inconclusive. Potency is the fitted concentration of half-maximal effect.

SMILES	p53 reactivation	FLuc modulator	SMN2 splice enh	NPC1 prom act	ELG1 genotoxic	Rab9 promoter act
O=C(OCc1ccccc1F)c1ccc2c(c1)-c1ccccc1C2=O	?	?	?	2.2µM*	?	2.2µM*
COC(=O)CSc1nc2ccc(C)cc2[nH]1	0%	?	-2%	-1%	1%	0%
O=C(Nc1ccccc1F)Nc1ccccc1Br	-11%	17µM*	13%	26%	?	-17%
O=C1CCCc2nc3c(cc21)C(O)Oc1ccccc1-3 (stereo not drawn)	3%	3%	/	-4%	-1%	-1%
CC1=NN(c2ccccc2)C(=O)/C1=C\N1CC(C)OC(C)C1 (stereo not drawn)	-5%	?	14%	1%	3%	-6%
CCCN=C(C)C1=C(O)c2ccccc2C1=O	?	21µM*	13µM*	?	?	?
CCOc1ccc(NC(=O)CSc2ccccc2N)cc1	-8%	?	?	?	?	?
CC(C)(C)OC(=O)N1CCC(c2c(C(=O)NCCN3CCOCC3)cnn2-c2ccc(F)cc2F)CC1	/	-1%	/	/	/	/
CCc1ccccc1Nc1nn2c(=O)c3ccc(C(=O)NCc4cccs4)cc3nc2s1	/	-8%	/	-13%	/	1%
Cc1cccc(Cc2nnc(CCC(=O)N3CCCCC3c3nccs3)o2)c1 (stereo not drawn)	-1%	-15%	/	8%	-6%	5%
O=C(Nc1scc(-c2ccccc2)c1C(=O)O)c1ccccc1Cl	10%	?	/	-3%	1%	1%
Cc1nn(C)c(C)c1S(=O)(=O)N(CC(=O)Nc1ccc(F)cc1F)c1ccc(C(C)C)cc1	/	-10%	7%	/	/	/
CCOc1cc2sc(N3CCC(C(=O)Nc4ccc(C)cc4C)CC3)nc2cc1Br	/	15µM*	?	/	/	/
Cc1nccc(-c2ccc3c(c2)OCO3)n1	-1%	-1%	7%	0%	7%	3%
COc1cc2nc(CN3CCN(S(=O)(=O)c4ccc(Cl)cc4)CC3)[nH]c(=O)c2cc1OC	-4%	-1%	-24%	-4%	-12%	-9%
COc1ccc(-c2nc3ccc(C)cc3c(=O)o2)cc1OC	/	3.4µM*	/	2%	-2%	0%
O=C(NCC1CCCO1)c1ccc([N+](=O)[O-])s1 (stereo not drawn)	25%	0%	/	-4%	-16%	7%
CC(C)COc1ccc(C(=O)N2CCCCC2CCN2CCOCC2)cc1 (stereo not drawn)	/	1%	-9%	/	/	/
CCn1cc(/C=C/C(=O)c2ccc(O)cc2)c(C)n1	?	11µM*	/	?	10µM*	?
CCc1ccc(N2C(=O)C3C4C=CC(CC4)C3C2=O)cc1 (stereo not drawn)	-12%	4.3µM*	/	3%	9%	19%
O=C(/C=C/c1ccc(Cl)cc1Cl)NC(=S)Nc1ccc(CN2CCOCC2)cc1	7%	-2%	-23%	-1%	-1%	7%
CCC(=O)Nc1nc2ccc3sc(C)nc3c2s1	?	6.7µM*	15%	?	?	?
CC1Oc2ccccc2C=C1/C=N/NC(=O)c1ccccc1 (stereo not drawn)	?	6µM*	14µM*	?	?	2.5µM*
Cc1c(C(=O)Nc2cccnc2Cl)oc2ccccc12	?	?	/	2.5µM*	?	3.2µM*
COc1ccc(-c2nc(CN3CCN(c4ncnc5ccccc45)CC3)c(C)o2)c(OC)c1	-8%	0%	/	-20%	-18%	-34%
SMILES	p53 reactivation	FLuc modulator	SMN2 splice enh	NPC1 prom act	ELG1 genotoxic	Rab9 promoter act
FC(F)(F)c1ccccc1-c1ccc2ncnc(NC3CCNCC3)c2c1	/	/	-2%	/	/	/
CC(C)CC(=O)N(c1nnc(-c2cccnc2)s1)C1CCCC1	/	2%	/	-1%	-1%	1%
Cc1noc(C)c1S(=O)(=O)N1CCc2nc(COc3ccccc3)c3c(c2C1)CO[C@@H](C)C3	/	/	-10%[9.22 µM]	/	/	/
COc1cc(OC)cc(C(=O)NNC(=O)c2ccccc2Br)c1	0%	7%	-8%	0%	7%	-11%
Cn1cccc1C(=O)NCC1CCCCC1	28%	-11%	/	11%	7%	14%
Cc1ccc(C(=O)OCC(=O)c2c[nH]c3ccccc23)cc1S(=O)(=O)N1CCCCC1	0%	?	-14%	-4%	-7%	-10%
COc1cccc(Nc2ncnc3sccc23)c1	?	17µM*	/	?	15%	?
COC(=O)COc1cccc(NC(=O)c2ccc(C)cc2)c1	-5%	12µM*	-3%	-7%	3%	-1%
CC(=O)Nc1ccc(Nc2nc3ccc(C)cc3n3nnnc23)cc1	/	-3%	/	/	/	/
Cc1csc(=NC(=O)c2ccccc2)n1C	?	13µM*	11µM*	3.2µM*	21µM*	2.5µM*
O=C(CCN1C(=O)/C(=C/c2ccc3c(c2)OCO3)SC1=S)Nc1ccc(C(=O)O)cc1	10%	9.5µM*	/	0%	9%	2%[1.84 µM]
O=C(/C=C/c1ccccc1[N+](=O)[O-])OCC(=O)c1ccccc1	4%	24µM*	7%	0%	8%	1%
CCOc1ccc(NC(=S)c2ccc3ccccc3n2)cc1	?	?	/	3.5µM*	15%	?
Oc1cccc(/C=N/Nc2cc(N3CCCC3)nc(N3CCCC3)n2)c1	6%	13µM*	-18%	-1%	-8%	0%
O=C(c1ccco1)N1CCN(C(=O)c2cc(-c3ccccc3)nc3ccccc23)CC1	8%	6.7µM*	8%	10%	0%	4%
O=C(Nc1cccc2ncccc12)c1cc2ccccc2o1	0%	?	-8%	12%	-1%	-1%
Cc1ccc(O)c(NC(=O)c2nc3nc(C)cc(C(F)F)n3n2)c1	/	-2%	-4%	/	/	/
COc1ccc(OC)c(-c2csc(NC(=O)COC(=O)C3CCC3)n2)c1	-9%	?	/	-5%	2%	-4%
CC(C)CNC(=S)NNC(=O)c1ccco1	-1%	-3%	9%	3%	-1%	0%
CCc1noc(C)c1C(=O)Nc1nc2ccc(F)cc2s1	21%	17µM*	/	?	9%	?
COc1ccc(Nc2nc3c(S(=O)(=O)c4ccc(Br)cc4)nnn3c3ccsc23)c(OC)c1	/	1%	/	/	/	/
Cn1cnc(S(=O)(=O)N2CCCC(C(=O)NCc3ccccc3)C2)c1 (stereo not drawn)	/	-2%	/	/	/	/
CCOc1ccc(NS(=O)(=O)c2ccc3[nH]cc(C(=O)NCC4CCCO4)c(=O)c3c2)cc1 (stereo not drawn)	-40%	27µM*!	1%	?	3%	-3%
Cc1ccc2c(c1)-c1nc(-c3ccc(Cl)cc3)cc(-c3coc4ccccc4c3=O)c1CO2	/	-4%	8%	/	/	/

Source: PubChem BioAssay
